A selection: hits, their analogues and other compounds. The true share with any hit is near 4.7%.
HSF1 inh = HSF1 inhibition; NIH3T3-HGL HSE-luciferase, MG132-induced, luminescence 8 h; hits give low values; activity change, negative = inhibition, % at 7.5 µM (by protocol); 0.77% of 300,000 active;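 active = more than half of replicate wells show activity change below -50%, luminescence cut by over half; inconclusive = some wells, but at most half, below -50%; inactive = no replicate well below -50%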;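 also: luciferase reports HSF-1 transcriptional activity via heat shock element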
HSP90 refold inh = blocks HSP90-mediated luciferase refolding in reticulocyte lysate | AID 1789 | inhibition, % at 5.6 µM | Rabbit reticulocyte lysate, luciferase refolding luminescence, 3 h | 0.91% of 290,000 active;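 active = inhibition above the screen-wide mean plus 3 SD, computed separately per campaign, cut at about 16% in these data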;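 also: inhibitors lower the luminescence because luciferase stays unfolded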
TWEAK Fn14 block = inhibitors of TWEAK-Fn14 interaction signaling; TWEAK-stimulated Fn14 reporter cells, luciferase luminescence, 8 h; inhibition, % at 10 µM; 2% of 360,000 active; in the data active = inhibition above about 50%
LMP1 NFkB inh = reduces LMP1-driven NF-kappaB luciferase signal | LMP1-induced NF-kappaB luciferase reporter cells, luminescence | inhibition, % at 12.5 µM | 0.69% of 350,000 active | AID 504558; in the data active = inhibition above about 41%; inconclusive = no clear call, values can overlap the other calls
HSF-1 act = increases HSF-1 driven luciferase reporter signal. activation, % at 9 µM. NIH3T3-HGL HSF-1 luciferase reporter, MG132, 8 h; 100% = twice DMSO control signal. AID 504408. 1.7% of 300,000 active;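 active = mean replicate activation of at least 50% with a set share of replicates each reaching 50%; inconclusive = only one of those two conditions met; inactive = mean below 50% and too few replicates reaching it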
TROY NFkB inh = blocks TROY-dependent signaling in reporter cells. 0.98% of 360,000 active. AID 1347056. Q293 LMP1-TROYcd NF-kB luciferase reporter, 4 h. inhibition, % at 10 µM;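 active = compounds whose plate-normalised and pattern-corrected inhibition of the luciferase reporter signal at the single screening dose is 50% or more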
A number is an active result; i = inactive; ? = inconclusive; nt = not tested or not shown.

SMILES	HSF1 inh	HSP90 refold inh	TWEAK Fn14 block	LMP1 NFkB inh	HSF-1 act	TROY NFkB inh
O=S1(=O)N[C@H](Cc2ccccc2)COc2cc(N3CCC[C@H]3CO)ccc21	nt	nt	i	nt	nt	i
Nc1ccc2c(Cl)cc(Cl)cc2c1	nt	nt	i	i	nt	i
Cc1nc2c(ncn2-c2ccccc2)c(=O)n1NC(=O)CN1CCOCC1	-57	i	i	i	i	i
COc1ccc(CNC(=O)OCCN2CCN(S(=O)(=O)c3ccc(C)cc3)CCC2=O)cc1	-67.8	i	i	i	i	i
Cc1cccc(C)c1NC(=O)C(c1ccccc1OC(F)(F)F)N1CCN(C/C=C/c2ccccc2)CC1 (stereo not given)	nt	nt	i	nt	nt	i
C[C@H]1Cn2cnc(C(=O)Nc3cccc(Cl)c3)c2C(=O)N1	nt	nt	70.8	i	nt	52.3
CCC(C(=O)NC(C)CCc1ccccc1)n1nc(C)n2c(cc3occc32)c1=O (stereo not given)	i	i	99.7	i	i	i
CCOC(=O)c1cc2ccccc2n1C1CCN(C)CC1	nt	nt	i	nt	nt	i
Cc1cc(NC(=O)c2ccc(S(=O)(=O)N3CCc4ccccc43)cc2)no1	i	i	i	i	i	i
COc1ccc(C(=O)c2c(C(F)(F)F)oc3c2C(=O)c2ccccc2C3=O)cc1OC	i	i	58.2	i	i	51.1
COc1cc(/C=N/Nc2ccccn2)ccc1O	i	i	63.1	i	i	87.5
CCN1C(=O)CS/C1=N\S(=O)(=O)c1ccc(Cl)cc1	i	i	i	i	i	i
CCCCNC(=O)C1CCCN1C(=O)Nc1cccc(OC)c1 (stereo not given)	-52.2	i	i	i	i	i
O=C(/C=C\Nc1ccc2c(c1)OCO2)c1cccs1	i	i	i	i	i	i
COc1ccccc1-c1nnc(N)s1	i	i	i	i	i	i
C=CC(=O)N1C/C(=C/c2ccc(F)cc2)C(=O)/C(=C\c2ccc(F)cc2)C1	nt	nt	105.9	88.7	nt	78.6
CCN(CC)c1ccc(/C=N/NC(=O)c2ccco2)c(O)c1	i	i	i	69	i	i
Cc1cc(C)nc(Nc2nc(C(N)Cc3ccc(Cl)cc3)cs2)n1 (stereo not given)	nt	nt	i	nt	nt	i
CCOC(=O)Nc1ccc2c(c1)N(C(=O)CN(CC)CC)c1ccccc1CC2	i	i	i	i	i	i
Cc1cc(C)n(-c2nc3ccccc3s2)n1	-84	i	i	i	i	i
O=[N+]([O-])c1ccc(N2CCN(Cc3cccc([N+](=O)[O-])c3)CC2)cc1	i	i	i	53.5	i	i
COc1ccccc1OCCC(=O)OCC(=O)NCc1ccc(F)cc1	nt	nt	i	69	nt	i
COc1cccc(CN2CCc3[nH]c(=S)[nH]c(=O)c3C2)c1	i	i	i	i	i	i
O=C(Nc1cccc(Cl)c1)c1ccc(F)c(S(=O)(=O)N2CCN(c3ccccn3)CC2)c1	i	i	59	i	i	i
N#CC(=C1CCCC1)c1nc(-c2ccccc2O)cs1	i	i	i	i	i	i
SMILES	HSF1 inh	HSP90 refold inh	TWEAK Fn14 block	LMP1 NFkB inh	HSF-1 act	TROY NFkB inh
COc1cccc(N/C(SCc2ccccc2C)=C(/C#N)C(=O)NCc2cccs2)c1	i	i	i	i	i	i
COc1cccc(CN2CCN(C(=O)[C@H]3O[C@@H](n4cnc5c(N)ncnc54)[C@H](O)[C@@H]3O)CC2=O)c1	nt	nt	i	nt	nt	i
COC(=O)Cc1nnc(Nc2cccc(C)c2)c2ccccc12	i	i	i	i	i	i
O=C(CNC(=O)c1ccco1)Nc1ccc2c(c1)OCCO2	-67	nt	86	i	i	71
COc1ccc(OC2C(=O)N(Cc3ccc4c(c3)OCO4)C2c2sccc2C)cc1 (stereo not given)	-75	i	i	i	i	i
N/C(=N\OC(=O)COc1ccc(Cl)cc1Br)c1cccnc1	i	i	i	i	i	i
CC(=O)c1cnn(-c2nc3c(C)cccc3s2)c1C	i	i	i	i	i	i
CC(C)(C)NCC(=Cc1ccccc1)C(=O)c1ccccc1	nt	nt	99.3	87.1	nt	i
Cc1cc2nc(-c3ccc(NC(=O)C(C)C)cc3)oc2cc1C	i	i	i	i	i	i
CC12CCC(C/C1=N\N=C1\NC(=O)/C(=C\c3ccc(Cl)cc3)S1)C2(C)C (stereo not given)	-94	i	i	i	i	i

Screening data: PubChem, several laboratories
